# The list is not random: actives were taken first. Their share in the collection is about 11%.
# HPGD inh = inhibitors of human 15-hydroxyprostaglandin dehydrogenase (HPGD). P15428. purified HPGD, NADH fluorescence kinetic, PGE2 substrate. Potency, µM, for inactives: top-dose activity change, negative = inhibition, hits mostly inhibitors. 150,000 tested, 4.3% active. AID 894; active = well fitted inhibition curve with a large enough effect, not every such curve was filed as active; inconclusive = small, poorly fitted or top-dose-only effect, or another doubt; inactive = no such curve, though single readings can be large or run the other way; note: potency is the fitted concentration of half-maximal effect; % is set by controls: 0 for no effect and ±100 for the full control effect
# Target sequence (P15428 whole entry, looked up): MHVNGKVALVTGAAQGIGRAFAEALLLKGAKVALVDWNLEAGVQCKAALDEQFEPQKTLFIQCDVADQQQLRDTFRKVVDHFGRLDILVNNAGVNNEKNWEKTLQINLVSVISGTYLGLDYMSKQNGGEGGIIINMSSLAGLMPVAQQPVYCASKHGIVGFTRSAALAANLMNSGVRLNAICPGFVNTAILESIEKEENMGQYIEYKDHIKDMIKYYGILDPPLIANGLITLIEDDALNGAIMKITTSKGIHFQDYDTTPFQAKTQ
#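 NADH formation kinetics: reaction with 30 uM PGE2 and 1 mM NAD+ (final), 20 nM enzyme, Tris-HCl pH 8 with Tween 20, after 15 min compound preincubation at room temperature. Fluorescence change, last versus first of five reads.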
# PNC inhibitor = perinucleolar compartment assembly inhibition | PC3M PTB-GFP, PNC prevalence imaging, 16 h; active compounds read low | activity change (PNC), negative = inhibition, % at 10 µM | 140,000 tested, 3.1% active;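 active = readout at or below -70, meaning at least 70% loss of cells showing the perinucleolar compartment, a nuclear body marking cancer cells; inconclusive = readout between -30 and a set limit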;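 note: plate controls were DMSO wells for no effect and camptothecin positive control wells for full effect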
#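 PC3M cells stably expressing PTB-GFP, 750–1000 cells/well, treated 16 h at 37 °C with compound (23 nl of library stock), in duplicate. After paraformaldehyde fixation and Hoechst stain, imaged at 20x; PNC prevalence scored by image analysis.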
# HttQ103 aggreg = reduces HttQ103-GFP aggregates in PC12 cells; 220,000 tested, 1.1% active; PC12 HttQ103-GFP aggregates, Acumen cytometry, 40 h; Potency, µM (highest dose often 46.1 µM), without a hit: at the top dose activity change, negative = inhibition, usual class: inhibitors; note: potency is the fitted concentration of half-maximal effect; % is set by controls: 0 for no effect and ±100 for the full control effect; nearly all actives have a fitted effect of over 60% in size
#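 Read-out: GFP aggregate count by laser scanning cytometer (488 nm excitation, 500-530 nm emission, 1–25 µm objects >6 SD above background). Cells: PC12, inducible HTTex1-Q103-GFP, 100 nM tebufenozide; compounds titrated.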
# GoLoco inh red = inhibitors of human Gai1-RGS12 GoLoco interaction (red fluorophore); P63096; Gai1:RGS12 GoLoco peptide FP, rhodamine, 10 min; Potency, µM (titrated, usually from 61.6 µM), inactives show at the top dose activity, negative = inhibition, usual class: inhibitors; 230,000 tested, 0.44% active; AID 880; active = well fitted inhibition curve with a large enough effect, not every such curve was filed as active; inactive = no such curve, though single readings can be large or run the other way; note: potency is the fitted concentration of half-maximal effect; % is set by controls: 0 for no effect and ±100 for the full control effect; nearly all actives have a fitted effect of over 30% in size
# HTT ATP protect = cytoprotection in Huntington HTT-Q103 PC12 cell model; 230,000 tested, 0.14% active; Potency, µM (doses to about 56.4 µM), without a hit: cytoprotection (ATP increase), usual class: activators; PC12 HTT-Q103 induced, cytoprotection, ATP luminescence, 40 h; note: potency is the fitted concentration of half-maximal effect; % of control where 0% means no effect; nearly all actives have a fitted effect of over 45% in size
#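 Huntington model: PC12 line, ecdysone-inducible HTTQ103 exon1–GFP, tebufenozide 100 nM. Test articles in a dose series. Endpoint luminescence from cellular ATP.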
# ALDH1A1 inh = ALDH1A1 (human) enzyme inhibition; Purified ALDH1A1, NADH fluorescence, propionaldehyde substrate; Potency, µM (doses to about 75.3 µM), inactives show top-dose activity, negative = inhibition, most hits filed as inhibitors; 220,000 tested, 7.3% active; active = well fitted inhibition curve with a large enough effect, not every such curve was filed as active; inconclusive = small, poorly fitted or top-dose-only effect, or another doubt; inactive = no such curve, though single readings can be large or run the other way;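 note: potency is the fitted concentration of half-maximal effect; plate controls were no enzyme wells and a reference inhibitor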
# Target sequence (P00352 whole entry, looked up): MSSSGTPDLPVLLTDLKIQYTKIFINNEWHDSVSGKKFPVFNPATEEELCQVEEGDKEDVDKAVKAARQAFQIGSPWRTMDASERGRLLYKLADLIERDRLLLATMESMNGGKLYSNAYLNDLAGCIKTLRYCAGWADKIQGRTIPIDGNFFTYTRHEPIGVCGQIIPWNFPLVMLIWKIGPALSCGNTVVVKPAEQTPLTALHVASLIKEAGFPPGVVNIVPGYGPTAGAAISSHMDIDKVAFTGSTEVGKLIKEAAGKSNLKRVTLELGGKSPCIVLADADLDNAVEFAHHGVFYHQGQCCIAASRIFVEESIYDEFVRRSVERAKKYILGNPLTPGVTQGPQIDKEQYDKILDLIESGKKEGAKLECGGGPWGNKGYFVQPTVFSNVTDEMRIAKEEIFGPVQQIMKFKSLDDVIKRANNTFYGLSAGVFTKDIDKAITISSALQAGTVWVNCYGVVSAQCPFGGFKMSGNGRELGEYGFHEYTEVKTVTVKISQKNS
# The depositor's hits bear a star; i = inactive; ? = inconclusive; . = no result given; ! = not confirmed by another sample; [ ] = remark or other dose. Unless noted, calls come from the whole dose curve; as a rule, active = well fitted curve in the direction sought with a large enough effect; inconclusive = small, poorly fitted or top-dose-only effect, or another doubt; inactive = no such curve, though single readings can be large; an effect the other way counts as inactive or inconclusive.
SMILES,HPGD inh,PNC inhibitor,HttQ103 aggreg,GoLoco inh red,HTT ATP protect,ALDH1A1 inh
Cc1cc(Cc2cc(C)c(N)cc2N)c(N)cc1N,-19%,.,.,-32%[14.2 µM],-13%[10 µM],?
C=C(C)c1cccc(C(C)(C)NC(=O)NC2CN3CCC2CC3)c1 (centres undefined),-5%,-94*,-6%,-14%,3%[10 µM],?
CC(C)[C@H]1C(=O)N2CCC[C@@H]2[C@]2(O)O[C@@](NC(=O)[C@H]3C=C4c5cccc6[nH]cc(c56)C[C@H]4N(C)C3)(C(C)C)C(=O)N12,.,.,.,.,-14%,.
COC[C@@H]1OC(=O)c2coc3c2[C@]1(C)C1=C(C3=O)[C@H]2CCC(=O)[C@]2(C)C[C@@H]1OC(C)=O,.,.,.,.,-21%[1.9 µM],.
Cc1ccc(N2C(=O)NC(=O)/C(=C\c3cc(C)n(-c4sc5c(c4C#N)CCCC5)c3C)C2=O)cc1,10µM*,?,11%,42%,2%[10 µM],0.79µM*
CC(=O)[C@@H]1CC[C@H]2[C@H]3CC[C@H]4C[C@@H](O)CC[C@]4(C)[C@@H]3CC[C@]12C,.,.,.,.,1%[1.9 µM],.
N#CSCSC#N,6.3µM*,.,.,-13%,-93%,0.11µM*
COc1cc(/C=C(/C)[N+](=O)[O-])ccc1OCc1ccccc1Cl,10µM*,?,1%,-16%,-14%[10 µM],2.8µM*
Nc1nonc1C(=O)N/N=C/c1ccc([N+](=O)[O-])o1,.,.,19%,17%,.,13µM*
O=C1/C(=C/c2ccc3c(c2)OCO3)N2CCC1CC2,?,-13,-19%,9%,-4%[10 µM],?
c1nc(N2CC2)c2cnn([C@@H]3CCCCO3)c2n1,-7%,.,.,2%[14.2 µM],3%[10 µM],2%[13.5 µM]
Cc1ccc(-n2nnnc2SCC(=O)Nc2sc(C)c(C)c2C#N)cc1C,-20%,35,31%,33%,-28%[10 µM],16µM*
O=[N+]([O-])c1ccccc1,-10%,.,-5%,7%,?,32µM*
CCOc1cc(CNCCc2c[nH]c3ccccc23)cc(Cl)c1OCC,-4%,-24,7%,12%,16%[10 µM],-2%
CCOc1ccc(N2C(=O)NC(=O)/C(=C\c3cc(OC)c(OC)cc3[N+](=O)[O-])C2=O)cc1,28µM*,-3,7%,-20%,-10%[0.074 µM],11µM*
COc1cc2c(cc1OC)C(C(=O)NC(C)C)C1CCCCN1C2=O (centres undefined),.,.,-22%[9.22 µM],0%,7%[10 µM],.
Oc1c(Cl)c(Cl)c(Cl)c(Cl)c1Cl,.,.,.,-1%,?,18µM*!
NNC(N)=S,-4%,.,.,-6%,-2%,?
O=c1[nH]c(SCc2ccccc2Cl)nc2c1CCCC2,2µM*,-24,-2%,9%,7%[1.9 µM],-13%
COc1ccccc1-n1c(-c2ccoc2)nc2ccccc2c1=O,-11%,2,10%,-3%,-13%,?
OC[C@@H]1CCCN2CCCC[C@@H]12,-4%,.,.,7%,24%[1.9 µM],2%
CCC(=O)c1cc(F)c(N2CCN(CC)CC2)cc1C,-8%,50,-1%[9.22 µM],4%,5%,20µM*
CCCc1nnc(NC(=O)CCC(=O)N2CCC3(CC2)OCCO3)s1,.,.,-21%[9.22 µM],12%,-8%[10 µM],.
Cc1cccnc1-n1c(-c2ccco2)nc2ccccc2c1=O,.,11,16%,.,2%,28µM*
CN1CCN(C(=S)c2ccc([N+](=O)[O-])cc2)CC1,28µM*,-18,3%,9%,5%[10 µM],?
SMILES,HPGD inh,PNC inhibitor,HttQ103 aggreg,GoLoco inh red,HTT ATP protect,ALDH1A1 inh
C[C@H]1OC[C@@H](C[N+](C)(C)C)O1,1%,5,?,4µM*,-7%[1.9 µM],-11%
Oc1ccc([C@H](O)C2CCCCN2)cc1O (some centres undefined),1%,.,.,5%[14.2 µM],.,5%[13.5 µM]
O=c1[nH]c(=S)[nH]c(O)c1N=Nc1ccc(S(=O)(=O)N2CCc3ccccc32)cc1,.,.,?,6%,-41%,6.3µM*
CC(=O)Nc1ccc(S(=O)(=O)N(C)CCOCc2ccccc2)cc1,-7%,-1,11µM*,4%,3%,?
CCCCC(CC)COC(=O)c1ccccc1C(=O)OCC(CC)CCCC (centres undefined),-7%,.,.,-50%,-13%,22µM*
NC(Cc1ccc(Oc2cc(I)c(O)c(I)c2)c(I)c1)C(=O)O (centres undefined),.,.,-10%,.,-51%,.
CCN1CCN(S(=O)(=O)c2cnc(Cl)c(Br)c2)CC1,6%,-22,-6%,7%,23%[10 µM],1.3µM*
C[C@]12CC[C@H](O)C[C@@H]1CC[C@H]1[C@H]2CC[C@]2(C)[C@H](C(=O)CO)CC[C@@H]12,.,.,.,.,5%[1.9 µM],.
CN(C)CCCc1c[nH]c2ccccc12,-8%,.,.,0%[14.2 µM],9%[10 µM],3%[13.5 µM]
Cc1cccc(N2C(=O)NC(=O)/C(=C/c3ccc(N4CCOCC4)cc3)C2=O)c1,.,.,15%,128%,-8%,11µM*
CN(C)c1ccc(N(C)C)cc1,-27%,.,.,5%,-52%,?
Cc1ccnc(-n2c(C)cc(C=C3C(=O)N(C)C(=S)N(C)C3=O)c2C)c1,32µM*,?,12%,112%,9%,?
O=C1NC(=O)N(CCC2=CCCCC2)C(=O)/C1=C\c1cccs1,0.32µM*,-86*,30%,65%,-9%[10 µM],1.3µM*
COc1ccc(Cn2c(N)c(C(=O)NCc3ccco3)c3nc4ccccc4nc32)cc1,?,32,?,51%,-33%,?
O=[N+]([O-])c1cc(F)c(N2CCCCCC2)cc1N1CCNCC1,.,.,7%,26%,10%,7.1µM*
CN1C(=O)C(=Cc2ccc(N3CCCCC3)o2)C(=O)N(C)C1=S,-23%,-100*,14%,255%,-28%,14µM*

# High-throughput results deposited in PubChem by National Center for Advancing Translational Sciences (NCATS).
